Test results published in PubChem BioAssay.
Active and inactive are the calls of the source.

Key:
[1] = tested on: Plasmodium falciparum Sir2 (PF13_0152, Sir2A); test: Plasmodium falciparum Sir2A binding compounds – biochemical, small-molecule microarray, 635 nm fluorescence, primary screen (AID 1098); conditions: fluorescence 635 nm, higher = more signal;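 further: score merges spot fluorescence intensity with its signal-to-noise ratio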
[2] = probe aDKK1 binding to arrayed compounds – biochemical, biotinylated probe, 635/667 nm fluorescence, primary screen (AID 1099); conditions: small-molecule microarray, higher = more signal;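 further: score merges 667nm spot fluorescence with signal to noise across triplicate slides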
[3] = probe aCHRDL2 binding to arrayed compounds – biochemical, biotinylated probe, 635/667 nm fluorescence, primary screen (AID 1100); conditions: small-molecule microarray, higher = more signal
[4] = change in splice reporter luminescence, either direction, cell-based, HEK293, spliceosome inhibition project, primary screen (AID 1101); conditions: HEK293 splicing luciferase reporter, 24 h, higher = more signal, called active from +8 up or from −8 down;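 further: HEK293 cells carrying a splicing-competent luciferase reporter gene; test concentration not given here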
[5] = molecular target: Fibroblast growth factor 10 (Homo sapiens) (UniProt O15520); test: compounds binding fibroblast growth factor 10 – biochemical, small-molecule microarray, 635 nm fluorescence, primary screen (AID 1102); conditions: FGF10 binding, fluorescence 635 nm, higher = more signal
Sequence of Fibroblast growth factor 10 (Homo sapiens) (O15520 whole entry, looked up): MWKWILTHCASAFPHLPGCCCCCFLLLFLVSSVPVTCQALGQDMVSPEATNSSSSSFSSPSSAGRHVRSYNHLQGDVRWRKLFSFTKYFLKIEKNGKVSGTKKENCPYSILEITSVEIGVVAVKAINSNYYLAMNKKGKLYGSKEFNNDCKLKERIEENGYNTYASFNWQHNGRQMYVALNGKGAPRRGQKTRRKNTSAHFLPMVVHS

[6] = tested on: glycogen synthase kinase-3 (GSK3A per assay name; protocol says GSK3B); test: compounds binding glycogen synthase kinase-3 – biochemical, small-molecule microarray, 635 nm fluorescence, GSK3A, primary screen (AID 1103); conditions: fluorescence 635 nm, higher = more signal; further: the record names both GSK3A and GSK3B
[7] = molecular target: Epidermal growth factor receptor (Homo sapiens) (UniProt P00533); test: compounds binding epidermal growth factor receptor – biochemical, small-molecule microarray, 635 nm fluorescence, primary screen (AID 1104); conditions: EGFR binding, higher = more signal;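 further: score merges 667 nm emission intensity with spot signal to noise over triplicate slides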
Sequence of Epidermal growth factor receptor (Homo sapiens) (P00533 whole entry, looked up): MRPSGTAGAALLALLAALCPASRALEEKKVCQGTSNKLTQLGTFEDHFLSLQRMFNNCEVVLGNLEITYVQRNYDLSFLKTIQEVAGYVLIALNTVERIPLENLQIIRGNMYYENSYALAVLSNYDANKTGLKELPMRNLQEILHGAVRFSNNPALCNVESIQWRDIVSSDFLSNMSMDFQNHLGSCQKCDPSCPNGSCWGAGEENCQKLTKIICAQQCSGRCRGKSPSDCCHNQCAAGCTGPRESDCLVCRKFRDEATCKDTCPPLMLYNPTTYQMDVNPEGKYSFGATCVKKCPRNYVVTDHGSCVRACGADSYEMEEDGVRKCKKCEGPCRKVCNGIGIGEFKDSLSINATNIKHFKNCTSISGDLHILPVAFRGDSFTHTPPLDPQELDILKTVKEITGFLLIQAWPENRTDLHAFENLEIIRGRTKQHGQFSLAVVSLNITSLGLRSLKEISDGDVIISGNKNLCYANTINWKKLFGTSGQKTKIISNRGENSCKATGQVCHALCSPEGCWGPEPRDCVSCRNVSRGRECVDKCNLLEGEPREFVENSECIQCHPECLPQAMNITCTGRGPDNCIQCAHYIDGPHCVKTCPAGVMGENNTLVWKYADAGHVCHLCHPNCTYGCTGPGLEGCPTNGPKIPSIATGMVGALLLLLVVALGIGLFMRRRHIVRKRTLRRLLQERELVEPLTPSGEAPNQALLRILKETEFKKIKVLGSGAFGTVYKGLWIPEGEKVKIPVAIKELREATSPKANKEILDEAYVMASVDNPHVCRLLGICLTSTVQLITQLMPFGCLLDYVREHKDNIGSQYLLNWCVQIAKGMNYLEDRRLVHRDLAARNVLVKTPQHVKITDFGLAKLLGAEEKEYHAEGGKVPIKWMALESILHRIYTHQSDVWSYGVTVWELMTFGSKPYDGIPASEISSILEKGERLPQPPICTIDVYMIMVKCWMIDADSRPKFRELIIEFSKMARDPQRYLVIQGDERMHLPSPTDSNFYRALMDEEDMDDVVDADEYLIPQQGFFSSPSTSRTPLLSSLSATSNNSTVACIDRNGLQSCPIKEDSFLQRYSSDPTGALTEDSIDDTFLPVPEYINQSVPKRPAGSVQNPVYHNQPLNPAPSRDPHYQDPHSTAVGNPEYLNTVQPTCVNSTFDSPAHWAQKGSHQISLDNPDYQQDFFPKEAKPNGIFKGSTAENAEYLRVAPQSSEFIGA

[8] = molecular target: Follistatin-related protein 3 (Homo sapiens) (UniProt O95633); test: compounds binding follistatin-related protein 3 – biochemical, small-molecule microarray, 635 nm fluorescence, primary screen (AID 1105); conditions: FSTL3 binding, higher = more signal;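 further: score merges emission near 667 nm and signal to noise per printed spot across three slides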
Sequence of Follistatin-related protein 3 (Homo sapiens) (O95633 whole entry, looked up): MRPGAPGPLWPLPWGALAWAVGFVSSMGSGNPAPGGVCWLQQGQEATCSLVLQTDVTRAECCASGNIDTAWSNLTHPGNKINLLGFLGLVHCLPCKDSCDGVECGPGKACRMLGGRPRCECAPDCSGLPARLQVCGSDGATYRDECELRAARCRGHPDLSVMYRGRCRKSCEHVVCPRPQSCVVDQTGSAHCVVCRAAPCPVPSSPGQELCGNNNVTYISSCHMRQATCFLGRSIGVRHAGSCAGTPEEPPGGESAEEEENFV

[9] = molecular target: Dickkopf-related protein 1 (Homo sapiens) (UniProt O94907); test: small molecules binding DKK1 protein – biochemical, small-molecule microarray, 635 nm fluorescence scan, primary screen (AID 1106); conditions: higher = more signal;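 further: score merges emission near 667 nm with signal to noise over three replicate slides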
Sequence of Dickkopf-related protein 1 (Homo sapiens) (O94907 whole entry, looked up): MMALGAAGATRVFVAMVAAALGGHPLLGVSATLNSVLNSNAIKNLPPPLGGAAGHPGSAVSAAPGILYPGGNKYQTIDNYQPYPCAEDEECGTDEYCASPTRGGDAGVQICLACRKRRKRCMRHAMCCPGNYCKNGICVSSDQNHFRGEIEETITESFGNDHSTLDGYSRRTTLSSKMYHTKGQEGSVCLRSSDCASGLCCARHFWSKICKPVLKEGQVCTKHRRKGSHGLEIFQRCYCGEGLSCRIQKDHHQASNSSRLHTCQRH

[10] = tested on: Inhibin beta A chain (activin A); test: small molecules binding activin A – biochemical, small-molecule microarray, 635 nm fluorescence scan, primary screen (AID 1107); conditions: INHBA, higher = more signal;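 further: mouse activin A protein probed at 4.33 µg/mL on printed slides; score merges bound-protein fluorescence near 667 nm with spot signal-to-noise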
[11] = tested on: Human papillomavirus type 1a protein E7 (residues 44-93); test: small molecules binding HPV E7 44-93 – biochemical, small-molecule microarray, residues 44-93, 635 nm fluorescence, primary screen (AID 1108); conditions: fluorescence 635 nm, higher = more signal;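 further: E7 fragment applied at 1 µg/mL in TBST for 1 h at 4 C; score combines spot fluorescence with its signal to noise ratio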
[12] = hepatitis C replication reporter changes, two-sided – Huh7 cells, luciferase reporter, HCV replication inhibitor project, primary screen (AID 1109); conditions: Huh7 HCV replicon luciferase reporter, 48 h; higher = more signal;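 further: huh7 hepatoma cells harbouring a luciferase neomycin HCV replicon reporter; luciferase luminescence as measure of HCV replicon replication; test concentration not given here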
[13] = molecular target: Left-right determination factor 2 (Homo sapiens) (UniProt O00292); test: small molecules binding LEFTY2 protein – biochemical, small-molecule microarray, 635 nm fluorescence scan, primary screen (AID 1110); conditions: higher = more signal
Sequence of Left-right determination factor 2 (Homo sapiens) (O00292 whole entry, looked up): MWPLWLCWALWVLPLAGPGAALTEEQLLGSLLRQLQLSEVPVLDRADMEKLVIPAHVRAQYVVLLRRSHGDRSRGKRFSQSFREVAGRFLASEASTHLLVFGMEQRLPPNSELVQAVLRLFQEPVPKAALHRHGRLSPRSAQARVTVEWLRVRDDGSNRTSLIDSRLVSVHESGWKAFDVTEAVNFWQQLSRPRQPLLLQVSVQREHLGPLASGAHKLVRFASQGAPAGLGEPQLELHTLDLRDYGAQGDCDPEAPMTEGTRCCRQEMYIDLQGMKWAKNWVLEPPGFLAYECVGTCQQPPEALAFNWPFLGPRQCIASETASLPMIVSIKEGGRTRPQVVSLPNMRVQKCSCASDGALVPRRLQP

[14] = molecular target: Calmodulin-1 (Homo sapiens) (UniProt P0DP23); test: small molecules binding calmodulin-1 with EGTA – biochemical, small-molecule microarray, Cy5-labelled CALM1, profiling panel (AID 1111); conditions: Cy5-CALM1 binding fluorescence, higher = more signal;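 further: labelled calmodulin applied in Tris saline Tween buffer holding calcium plus EGTA and DTT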
[15] = molecular target: Calmodulin-1 (Homo sapiens) (UniProt P0DP23); test: small molecules binding Ca-loaded calmodulin-1 – biochemical, small-molecule microarray, Cy5-labelled CALM1, plus calcium, artefact control for SMM control-protein annotation, profiling panel (AID 1112); conditions: Cy5-CALM1 binding fluorescence, higher = more signal;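 further: score merges spot fluorescence with signal to noise from triplicate slides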
[16] = probe aWnt5a binding to arrayed compounds – biochemical, biotinylated probe, 635/667 nm fluorescence, primary screen (AID 1113); conditions: small-molecule microarray, higher = more signal;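 further: score merges 667 nm fluorescence intensity with signal-to-noise per printed feature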
[17] = probe aShh binding to arrayed compounds – biochemical, biotinylated probe, 635/667 nm fluorescence, primary screen (AID 1114); conditions: small-molecule microarray, higher = more signal;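 further: probe is biotin-labelled aShh protein from a stem cell growth factor screen; measures binding of labelled protein to compounds printed on the slide; score merges feature fluorescence at 667 nm with signal-to-noise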
[18] = probe aNog binding to arrayed compounds – biochemical, biotinylated probe, 635/667 nm fluorescence, primary screen (AID 1115); conditions: small-molecule microarray, higher = more signal;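 further: probe is biotinylated aNog protein used at 0.15 µg/mL for 1 h at 4 C; z-score combines 667 nm fluorescence of each spot with its signal to noise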
[19] = molecular target: Torsin-1A-interacting protein 1 (Homo sapiens) (UniProt Q5JTV8); test: compound microarray binding of lysate hLAP1 – cell lysate, small-molecule microarray, COS7 lysate, 635/667 nm fluorescence, primary screen (AID 1116); conditions: 635 nm fluorescence, higher = more signal
Sequence of Torsin-1A-interacting protein 1 (Homo sapiens) (Q5JTV8 whole entry, looked up): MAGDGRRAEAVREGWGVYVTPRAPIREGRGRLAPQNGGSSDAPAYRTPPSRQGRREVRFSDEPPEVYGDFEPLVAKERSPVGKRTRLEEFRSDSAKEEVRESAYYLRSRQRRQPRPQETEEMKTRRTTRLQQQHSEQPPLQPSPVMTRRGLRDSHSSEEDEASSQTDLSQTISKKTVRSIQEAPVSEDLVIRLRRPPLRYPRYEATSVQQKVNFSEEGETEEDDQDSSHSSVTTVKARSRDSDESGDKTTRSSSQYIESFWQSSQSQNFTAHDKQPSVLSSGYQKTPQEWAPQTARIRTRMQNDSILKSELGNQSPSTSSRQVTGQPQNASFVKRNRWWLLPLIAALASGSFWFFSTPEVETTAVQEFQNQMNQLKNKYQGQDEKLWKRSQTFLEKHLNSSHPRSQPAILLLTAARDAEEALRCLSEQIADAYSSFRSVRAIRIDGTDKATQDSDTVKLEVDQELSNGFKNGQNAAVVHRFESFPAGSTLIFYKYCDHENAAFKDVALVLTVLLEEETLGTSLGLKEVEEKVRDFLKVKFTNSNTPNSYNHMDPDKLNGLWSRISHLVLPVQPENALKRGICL

[20] = molecular target: Alpha-bungarotoxin (Bungarus multicinctus) (UniProt P60615); test: compounds binding labelled alpha-BTX control protein – biochemical, small-molecule microarray, Alexa647 label, 635/667 nm fluorescence, artefact control for SMM control protein annotation, profiling panel (AID 1117); conditions: alpha-BTX-A647 binding fluorescence, higher = more signal
Sequence of Alpha-bungarotoxin (Bungarus multicinctus) (P60615 whole entry, looked up): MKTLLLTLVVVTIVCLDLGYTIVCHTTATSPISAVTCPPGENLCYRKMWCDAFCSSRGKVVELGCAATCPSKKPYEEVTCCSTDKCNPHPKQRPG

Row | Compound | composite z-score [1] | composite z-score [2] | composite z-score [3] | z-score [4] | composite z-score [5] | composite z-score [6] | composite z-score [7] | composite z-score [8] | composite z-score [9] | composite z-score [10] | composite z-score [11] | z-score [12] | composite z-score [13] | composite z-score [14] | composite z-score [15] | composite z-score [16] | composite z-score [17] | composite z-score [18] | composite z-score [19] | composite z-score [20]
1 | CC(C)C[C@@H]1NC(=O)[C@@H]2C[C@H](C(=O)NCCCCCC[N+](C)(C)C)[C@H](c3ccc(O)cc3)N2C1=O | 1.38 | 0.026 | 0.0989 | 0.00513 (inactive) | 0.623 | 1.21 | 0.29 | 0.706 | 0.977 | 0.987 | 1.15 | 0.0338 | 0.424 | 0.669 | -1.15 | -0.208 | 0.246 | -0.158 | 0.912 | 2
2 | O=C1O[C@H](c2ccccc2)[C@H](c2ccccc2)N2[C@H]1[C@@H](C(=O)NC[C@H](O)c1ccccc1)[C@]1(C(=O)Nc3ccc(C#CCCO)cc31)[C@H]2c1ccc(O)cc1 | -0.229 | -0.145 | 0.0258 | -0.551 (inactive) | -0.716 | -1.28 | -0.286 | -1.17 | -0.523 | 0.644 | -0.453 | -1.07 | -0.47 | -0.6 | -0.158 | -0.202 | 0.0469 | -0.0725 | 0.0234 | -1.61
3 | [N-]=[N+]=Nc1ccccc1[C@H]1OC(c2ccc(OCCCO)cc2)=N[C@@]1(CCS(=O)(=O)c1ccccc1)C(=O)O | 1.31 | 0.503 | 1.14 | -0.433 (inactive) | 0.104 | -0.359 | -0.18 | -0.116 | -0.601 | 1.25 | 0.447 | 0.86 | -0.512 | 1.16 | 0.373 | -0.131 | 0.0278 | 1.01 | 2 | 0.582
4 | CCOC(=O)C[C@H]1[C@H](OC(=O)c2ccccc2-c2ccccc2)[C@@H](NC(=O)c2ccc3ccccc3c2)c2cc(OCCCO)ccc2N1C(=O)c1ccc2ccccc2n1 | -0.0144 | -0.228 | -0.154 | 0.411 (inactive) | 0.533 | 0.119 | 0.289 | 0.521 | -0.0224 | 0.282 | 1.12 | -1.08 | 0.043 | 0.0796 | -0.122 | -0.0441 | -0.214 | -0.364 | 0.4 | 0.164
5 | COCCOC(=O)N1C(=O)[C@@]2(c3cc(C#CCCO)ccc31)[C@H](c1ccc(O)cc1)N1[C@H](c3ccccc3)[C@H](c3ccccc3)OC(=O)[C@H]1[C@@H]2C(N)=O | 1.33 | 0.407 | 0.654 | -0.626 (inactive) | 0.173 | 0.169 | -0.709 | -0.0665 | -0.282 | 0.907 | -0.0809 | -0.016 | -0.597 | -0.523 | 0.456 | -0.0118 | 0.0611 | 0.0157 | 0.393 | 0.755
